TDP1 cell CPT: DT40-hTDP1 cell growth loss with CPT; hit rate 12% among 420,000; chicken DT40 Tdp1-/-;hTDP1 cells + 20 nM CPT, ATP luminescence, 48 h; Potency, µM (titrated, usually from 46.2 µM), usual class: inhibitors; note: nearly all actives have a fitted effect of over 55% in size
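Chicken DT40 Tdp1-/- cells stably complemented with human TDP1 were seeded at 400 cells/well in medium containing 20 nM camptothecin, exposed to pin-transferred compounds, and grown at 37 °C for at least 48 hr. Viability was read as ATP luminescence.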
HT1080NT lethal: kills 2HG-producing HT-1080-NT fibrosarcoma cells | HT-1080-NT fibrosarcoma viability, CellTiter-Glo ATP luminescence, 48 h | Potency, µM (titrated, usually from 46.1 µM), most hits filed as cytotoxic | hit rate 1.6% among 360,000 | AID 686970;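 note: NT is the 2HG producing partner of a matched IDH1 knockdown line; nearly all actives have a fitted effect of over 55% in size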
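Viability of the 2HG-overproducing fibrosarcoma line after 48 hours of compound exposure at 37 degrees C was determined by luminescence with CellTiter-Glo, and concentration-effect curves were then fitted and categorized.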
HT1080 IDH1KD tx: kills HT-1080 cells with IDH1 knockdown | HT-1080 IDH1 knockdown viability, ATP luminescence, 48 h | Potency, µM (top dose mostly 46.1 µM), most hits filed as cytotoxic | hit rate 2% among 360,000
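In this qHTS, HT-1080 cells depleted of IDH1 are exposed for 48 h at 37 °C to compound titrations. Toxicity is scored from CellTiter-Glo luminescence, with DMSO as full viability and medium alone as none.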
IL1B secr inh: blocks inflammasome-driven IL-1 beta release. THP-1 LPS/ATP IL-1B secretion, AlphaLISA, 16 h; hits give low values. AID 743279. activity change, % at 57.5 µM. hit rate 4.7% among 360,000; in the data active = activity change below about -50%; inconclusive = mostly about -30% to -49%
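THP-1 cells pretreated 1 hr with compounds (up to 57.5 uM final), then stimulated with LPS (250 ng/mL final) plus ATP (1.25 mM final); secreted IL-1B measured by AlphaLISA after 16 hr, decreased signal indicating inhibition.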
TDP1 cell noCPT: qHTS for Inhibitors of human tyrosyl-DNA phosphodiesterase 1 (TDP1): qHTS in cells in absence of CPT; DT40 Tdp1-/- hTDP1 cells, no CPT, ATP luminescence, 48 h; Potency, µM (doses to about 46.2 µM), usual class: inhibitors; hit rate 15% among 420,000; note: nearly all actives have a fitted effect of over 55% in size
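Stably hTDP1-transfected Tdp1-null chicken DT40 cells were treated with library compounds minus camptothecin and grown for at least 48 hr at 37 °C, after which cellular ATP was quantified by luminescence.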
Numbers stand for hits; – = inactive; ? = inconclusive; · = not tested or not shown; [ ] = dose if it differs, or a comment. In the library only some 19% were active in any assay of this set; here they are far more common. Unless noted, calls come from the whole dose curve; as a rule, active = well fitted curve in the direction sought with a large enough effect; inconclusive = small, poorly fitted or top-dose-only effect, or another doubt; inactive = no such curve, though single readings can be large; an effect the other way counts as inactive or inconclusive.

SMILES	TDP1 cell CPT	HT1080NT lethal	HT1080 IDH1KD tx	IL1B secr inh	TDP1 cell noCPT
CC1(C)c2ccccc2-c2nc3ccccc3cc2C1O (centres undefined)	?	–	–	–	?
CC(C)(C)c1ccc(C(=O)NC2CCN(Cc3ccccc3)CC2)cc1	?	–	–	–	18.4µM
COc1ccc(NCc2cccn2-c2nnc(N3CCCCC3)s2)cc1OC	?	·	·	·	16µM
c1ccc(Sc2ncnc3ccccc23)cc1	?	–	?	·	?
CCCCN1C(C)=CC(=C2C(=O)c3ccccc3C2=O)C=C1C	–	–	–	–	?
NNC(=O)c1oc2ccccc2c1-n1cccc1	–	4.6µM	4.1µM	–	?
CCCNC(=O)CC(NS(=O)(=O)c1ccc(OC)cc1)c1ccco1 (centres undefined)	–	–	–	–	–
Cc1ccc(-c2csc(NC(=O)CN3C(=O)CCC3=O)n2)cc1	–	–	–	–	–
O=C(CCN1CCN(c2ccccc2)CC1)c1ccc(Cl)cc1	5.2µM	–	–	–	6.5µM
CCOC(=O)c1c(NC(=O)CN2CCCCC2)sc2c1CCCC2O (centres undefined)	?	–	–	–	?
COc1ccccc1Cc1c(-c2ccco2)nc2ccc(Br)cn12	10.3µM	?	?	–	20.6µM
CCOc1ccc(N(C)S(=O)(=O)c2ccc3[nH]cc(C(=O)NCC4CCCO4)c(=O)c3c2)cc1 (centres undefined)	?	–	–	–	?
COc1ccc(CN(C)C(=O)Cn2cc(C)c(=O)[nH]c2=O)cc1OC	–	–	–	–	–
COc1ccc(C(CNC(=O)C(C)Oc2ccc(Br)cc2)N2CCCCC2)cc1 (centres undefined)	18µM	–[9.24 µM]	–	–	21µM
Cc1cc(N(C)C)cc(C)c1C=O	–	·	·	·	–
c1csc(-c2csc3ncnc(NCCCN4CCOCC4)c23)c1	16µM	?	?	–	13µM
COc1ccc(CNC(=O)CSc2ccc(Br)cc2)cc1OC	–	–	–	–	–
C[C@@H]1CN([C@H](C)CO)C(=O)c2c(c3ccccc3n2C)-c2ccccc2CO[C@@H]1CN(C)S(=O)(=O)c1cccs1	?	–	?	–	20.6µM
Cc1cccc(NC(=O)C[n+]2ccc(N(C)C)cc2)c1	14.6µM	?	?	–	?
Cc1ccc(NC(=O)C2CCCN(c3nnc(-n4c(C)ccc4C)s3)C2)c(C)c1 (centres undefined)	?	·	·	·	16µM
CCCOc1ccc(CNC(=O)C2CCN(C(=O)N3CCOc4ccccc43)CC2)cc1	20.6µM	–	–	–	?
CCc1ccc(N(C)S(=O)(=O)c2ccc3[nH]cc(C(=O)NCC4CCCO4)c(=O)c3c2)cc1 (centres undefined)	?	·	·	·	15µM
CCC(=O)c1ccccc1OCCCCn1cncn1	–	–	–	–	–
Clc1ccccc1-c1cc2nc(NCCCn3ccnc3)ccn2n1	–	–	–	–	–
NS(=O)(=O)c1ccc(CNC(=S)Nc2ccc(Cl)c(Cl)c2)cc1	–	?	–	–	?
SMILES	TDP1 cell CPT	HT1080NT lethal	HT1080 IDH1KD tx	IL1B secr inh	TDP1 cell noCPT
COc1ccc(NC(=O)C[C@H]2C(=O)N(Cc3ccccc3)C[C@@H]2C)cc1	–	–	–	–	–
O=C(NC(=S)NNC(=O)c1ccccc1O)c1ccco1	20.6µM	?	?	–	18.4µM
O=C(CCSc1ccccc1)Nc1ccc(OCc2ccccc2)cc1	–	–	–	–	–
CCN(CC)C(=O)Oc1ccc2c(=O)c(-c3ccccc3)coc2c1	?	–	–	-54.0	?
CCOC(=O)c1nc(N2CCN(c3ccc(F)cc3)CC2)c2c(C)noc2n1	–	·	·	·	–
Cc1cccc(-c2nc3scc(CCNC(=O)c4ccccc4Cl)n3n2)c1	?	·	·	·	20.6µM
CNC(=O)c1nc(C)c(C2(C)CC(c3cccc([N+](=O)[O-])c3)=NO2)s1 (centres undefined)	–	–	–	–	–
Cc1ccc(NC(=O)C2CCCN(c3nc4ccccc4s3)C2)c(C)c1 (centres undefined)	–	·	·	·	–
O=C(CCNC(=O)c1ccc(Br)cc1)NCCCN1CCCC1=O	–	–	–	–	–
C=CCNC(=S)NNC(=O)C(CCCC)CC(C)O (centres undefined)	?	–	–	–	?
CCOC(=O)[C@]12CCC=C1N(Cc1cccc3ccccc13)C(=O)[C@H](CC(=O)NCC1CCCCC1)C2	23µM	?	?	–	21µM
O=C(O)C[C@H]1c2ccccc2S(=O)(=O)N1C1CCCC1	?	–	–	–	–
CCOc1cc(C2C(C(=O)OC)=C(C)NC3=C2C(=O)c2ccccc23)ccc1OC (centres undefined)	?	·	·	·	20.6µM
CN(C(=O)CN1C(=O)S/C(=C\c2ccccc2Cl)C1=O)C1CCS(=O)(=O)C1 (centres undefined)	–	?	–	–	–
COc1cccc(C(C)(O)c2nc(-c3ccoc3)cs2)c1 (centres undefined)	?	–	–	–	?
CCc1cccc(C)c1NC(=O)c1ccc2c(c1)CCN2S(=O)(=O)CC	?	·	·	·	11.6µM
CCN(CC)c1ccc(C=NNc2ccc([N+](=O)[O-])cn2)cc1	21µM	–	–	–	?
CC1(C)Cc2c(cnn2-c2ccccc2)-c2c1c1ccccc1n2CC(O)CBr (centres undefined)	?	?	–[9.24 µM]	–	?
Cc1ccc(S(=O)(=O)NNC(=O)c2cccs2)c(C)c1	–	–	–	–	–
Cc1cccc(OCCCn2ccnc2)c1	20.6µM	–	–	–	?
NC1CCc2ccc([N+](=O)[O-])cc21 (centres undefined)	–	·	·	·	?
O=C1Nc2ccc([N+](=O)[O-])cc2OC1CCN1CCN(Cc2ccc3c(c2)OCO3)CC1 (centres undefined)	–	–	–	-51	?
O=C(NCc1ccco1)c1cccnc1-c1nc2ccccc2s1	20.6µM	–	–	–	29.1µM
CCN(CC)C(=O)Cn1ncc2c([nH]c3ccc(C)cc32)c1=O	–	·	·	·	–
CCN(CC)c1ncnc2c1[nH]c1ccccc12	18.4µM	–	–	–	23.1µM
Cc1ccc(NC(=S)NC(=O)c2cccs2)cc1F	–	–	–	–	7.3µM
COc1ccc(C2=NO[C@@H]3C(=O)N(c4ccc(C)cc4C)C(=O)[C@H]23)cc1OC	26µM	–	–	–	?
Cc1ccc(C2CC(=O)C=C(Nc3ccc(Cl)cc3)C2)cc1 (centres undefined)	?	–	–	–	?
CCc1ccc(-n2c(SCc3c(C)noc3C)nnc2-c2ccncc2)cc1	21µM	–	–	–	?
NC(=O)C1CCCN(C(=O)CN2C(=O)NC(c3ccccc3)(c3ccccc3)C2=O)C1 (centres undefined)	–	–	–	–	–
